# Data taken from PubChem BioAssay AID1159580 (chemical genetic matrix, 2015).
# Values joined by “and” are separate entries in the source; they are usually repeats but may differ in a detail not shown here. Equal entries are not always repeated. About 2,000 (36%) of roughly 5,500 compounds were called active. Inconclusive results (about 18%) are left out. Cut-off read from the data, not from the text of the source: active = normalized growth mostly below about 0.91 (no sharp cut-off); inconclusive = no clear call, values can overlap the other calls; inactive = mostly above about 0.92. The list shows a part of the results.
# Test: chemical genetic growth profiling, strain panel (AID 1159580);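 note: tested at 20 µM; growth read once vehicle control cultures reached saturation at 30 °C; 1 = growth at the plate median or of vehicle wells; lower values mean less growth of the strain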
# Conditions: growth OD
# [1] = S. cerevisiae deletion strains, locus YAL013W, strain DEP1, stronger effect = lower value
# [2] = S. cerevisiae deletion strains, locus YBR229C, strain ROT2, stronger effect = lower value
# [3] = S. cerevisiae deletion strains, locus YCL061C, strain MRC1, stronger effect = lower value
# [4] = S. cerevisiae deletion strains, locus YDL101C, strain DUN1, stronger effect = lower value
# [5] = S. cerevisiae deletion strains, locus YDR150W, strain NUM1, stronger effect = lower value
# [6] = S. cerevisiae deletion strains, locus YEL061C, strain CIN8, stronger effect = lower value
# [7] = S. cerevisiae deletion strains, locus YGR078C, strain PAC10, stronger effect = lower value
# [8] = S. cerevisiae deletion strains, locus YGR229C, strain SMI1, stronger effect = lower value
# [9] = S. cerevisiae deletion strains, locus YHR030C, strain SLT2, stronger effect = lower value
# [10] = S. cerevisiae deletion strains, locus YHR087W, strain rtc3, stronger effect = lower value
# [11] = S. cerevisiae deletion strains, locus YJR043C, strain POL32, stronger effect = lower value
# [12] = S. cerevisiae deletion strains, locus YJR075W, strain HOC1, stronger effect = lower value
# [13] = S. cerevisiae deletion strains, locus YLR039C, strain RIC1, stronger effect = lower value
# [14] = S. cerevisiae deletion strains, locus YLR058C, strain SHM2 (second series), stronger effect = lower value
# [15] = S. cerevisiae deletion strains, locus YLR085C, strain ARP6, stronger effect = lower value
# [16] = S. cerevisiae deletion strains, locus YLR262C, strain YPT6, stronger effect = lower value
# [17] = S. cerevisiae deletion strains, locus YML094W, strain GIM5, stronger effect = lower value
# [18] = S. cerevisiae deletion strains, locus YMR219W, strain ESC1, stronger effect = lower value
# [19] = S. cerevisiae deletion strains, locus YMR263W, strain SAP30, stronger effect = lower value
# [20] = S. cerevisiae deletion strains, locus YNL153C, strain GIM3, stronger effect = lower value
# [21] = S. cerevisiae deletion strains, locus YNL298W, strain CLA4 (second series), stronger effect = lower value
# [22] = S. cerevisiae deletion strains, locus YNL322C, strain KRE1, stronger effect = lower value
# [23] = S. cerevisiae deletion strains, locus YNR030W, strain Alg12, stronger effect = lower value
# [24] = S. cerevisiae deletion strains, locus YPL055C, strain LGE1, stronger effect = lower value
# [25] = S. cerevisiae deletion strains, locus YPL241C, strain CIN2, stronger effect = lower value
# [26] = S. cerevisiae deletion strains, locus YPR135W, strain CTF4, stronger effect = lower value
compound,measurement,setting,value
Cc1cc(S(=O)(=O)NC(Cc2ccc([N+](=O)[O-])cc2)C(=O)O)c(Cl)cc1Cl (configuration not stated),normalized growth,[1],1.01 (inactive)
same,normalized growth,[2],0.996 (inactive)
same,normalized growth,[3],1 (inactive)
same,normalized growth,[4],0.997 (inactive)
same,normalized growth,[5],0.927 (inactive)
same,normalized growth,[6],1.01 (inactive)
same,normalized growth,[7],1 (inactive)
same,normalized growth,[8],1.01 (inactive)
same,normalized growth,[9],1.07 (inactive)
same,normalized growth,[10],1 (inactive)
same,normalized growth,[11],0.998 (inactive)
same,normalized growth,[12],1 (inactive)
same,normalized growth,[13],1.01 (inactive)
same,normalized growth,[14],1 (inactive)
same,normalized growth,[15],1.02 (inactive)
same,normalized growth,[16],1 (inactive)
same,normalized growth,[17],1.02 (inactive)
same,normalized growth,[18],0.995 (inactive)
same,normalized growth,[19],1 (inactive)
same,normalized growth,"S. cerevisiae deletion strains, locus YNL128W, strain TEP1, stronger effect = lower value",1 (inactive)
same,normalized growth,[20],0.995 (inactive)
same,normalized growth,[21],1.01 (inactive)
same,normalized growth,[22],1 (inactive)
same,normalized growth,[23],1.01 (inactive)
same,normalized growth,[24],1.04 (inactive)
same,normalized growth,[25],1.02 (inactive)
same,normalized growth,[26],0.988 (inactive)
same,normalized growth,"S. cerevisiae strains, strain wild type, stronger effect = lower value",1.01 (inactive)
O=C(OCCNc1ccc([N+](=O)[O-])cn1)c1ccc([N+](=O)[O-])o1,normalized growth,[1],0.848 (active)
same,normalized growth,"S. cerevisiae deletion strains, locus YAR019C, strain CDC15, stronger effect = lower value",0.898 (inactive)
same,normalized growth,"S. cerevisiae deletion strains, locus YBL105C, strain PKC1, stronger effect = lower value",0.927 (inactive)
same,normalized growth,"S. cerevisiae deletion strains, locus YBR135W, strain CKS1, stronger effect = lower value",0.922 (inactive)
same,normalized growth,"S. cerevisiae deletion strains, locus YBR136W, strain MEC1, stronger effect = lower value",0.919 (inactive)
same,normalized growth,"S. cerevisiae deletion strains, locus YBR160W, strain CDC28, stronger effect = lower value",0.92 (inactive)
same,normalized growth,[2],0.816 (active)
same,normalized growth,[3],0.86 (active)
same,normalized growth,"S. cerevisiae deletion strains, locus YDL017W, strain CDC7, stronger effect = lower value",0.932 (inactive)
same,normalized growth,"S. cerevisiae deletion strains, locus YDL028C, strain MPS1, stronger effect = lower value",0.917 (inactive)
same,normalized growth,[4],0.947 (inactive) and 0.908 (inactive)
same,normalized growth,"S. cerevisiae deletion strains, locus YDL108W, strain KIN28, stronger effect = lower value",0.922 (inactive)
same,normalized growth,"S. cerevisiae deletion strains, locus YDL132W, strain cdc53, stronger effect = lower value",0.888 (active)
same,normalized growth,"S. cerevisiae deletion strains, locus YDL134C, strain PPH21, stronger effect = lower value",0.961 (inactive)
same,normalized growth,"S. cerevisiae deletion strains, locus YDL214C, strain PRR2, stronger effect = lower value",0.742 (inactive)
same,normalized growth,"S. cerevisiae deletion strains, locus YDR052C, strain DBF4, stronger effect = lower value",0.81 (active)
same,normalized growth,"S. cerevisiae deletion strains, locus YDR054C, strain cdc34, stronger effect = lower value",0.898 (inactive)
same,normalized growth,[5],0.866 (inactive)
same,normalized growth,"S. cerevisiae deletion strains, locus YDR226W, strain ADK1, stronger effect = lower value",0.887 (active)
same,normalized growth,"S. cerevisiae deletion strains, locus YDR477W, strain SNF1, stronger effect = lower value",0.829 (inactive)
same,normalized growth,[6],0.931 (inactive)
same,normalized growth,"S. cerevisiae deletion strains, locus YER123W, strain YCK3, stronger effect = lower value",0.673 (inactive)
same,normalized growth,"S. cerevisiae deletion strains, locus YER133W, strain GLC7, stronger effect = lower value",0.771 (inactive)
same,normalized growth,"S. cerevisiae deletion strains, locus YFL009W, strain cdc4, stronger effect = lower value",0.903 (inactive)
same,normalized growth,"S. cerevisiae deletion strains, locus YFL029C, strain CAK1, stronger effect = lower value",0.894 (inactive)
same,normalized growth,"S. cerevisiae deletion strains, locus YFR003C, strain YPI1, stronger effect = lower value",0.924 (inactive)
same,normalized growth,"S. cerevisiae deletion strains, locus YFR019W, strain FAB1, stronger effect = lower value",0.583 (active)
same,normalized growth,"S. cerevisiae deletion strains, locus YFR028C, strain CDC14, stronger effect = lower value",0.91 (inactive)
same,normalized growth,"S. cerevisiae deletion strains, locus YGR040W, strain KSS1, stronger effect = lower value",0.735 (inactive)
same,normalized growth,"S. cerevisiae deletion strains, locus YGR052W, strain FMP48, stronger effect = lower value",0.735 (inactive)
same,normalized growth,[7],0.786 (active)
same,normalized growth,"S. cerevisiae deletion strains, locus YGR092W, strain DBF2, stronger effect = lower value",0.17 (active)
same,normalized growth,[8],0.979 (inactive)
same,normalized growth,[9],0.885 (inactive) and 0.148 (active)
same,normalized growth,"S. cerevisiae deletion strains, locus YHR079C, strain IRE1, stronger effect = lower value",0.67 (inactive)
same,normalized growth,"S. cerevisiae deletion strains, locus YHR082C, strain KSP1, stronger effect = lower value",0.914 (inactive)
same,normalized growth,[10],0.744 (active)
same,normalized growth,"S. cerevisiae deletion strains, locus YHR205W, strain SCH9, stronger effect = lower value",0.663 (inactive)
same,normalized growth,"S. cerevisiae deletion strains, locus YIL147C, strain SLN1, stronger effect = lower value",0.931 (inactive)
same,normalized growth,"S. cerevisiae deletion strains, locus YJL095W, strain BCK1, stronger effect = lower value",0.677 (inactive)
same,normalized growth,"S. cerevisiae deletion strains, locus YJL128C, strain PBS2, stronger effect = lower value",0.895 (inactive)
same,normalized growth,"S. cerevisiae deletion strains, locus YJL157C, strain FAR1, stronger effect = lower value",0.788 (inactive)
same,normalized growth,"S. cerevisiae deletion strains, locus YJL187C, strain SWE1, stronger effect = lower value",0.86 (active)
same,normalized growth,"S. cerevisiae deletion strains, locus YJR016C, strain ILV3, stronger effect = lower value",0.942 (inactive)
same,normalized growth,[11],0.968 (inactive)
same,normalized growth,"S. cerevisiae deletion strains, locus YJR066W, strain TOR1 (second series), stronger effect = lower value",0.391 (active)
same,normalized growth,"S. cerevisiae deletion strains, locus YJR066W, strain TOR1, stronger effect = lower value",0.78 (inactive)
same,normalized growth,[12],0.795 (active)
same,normalized growth,"S. cerevisiae deletion strains, locus YKL048C, strain ELM1, stronger effect = lower value",0.772 (active)
same,normalized growth,"S. cerevisiae deletion strains, locus YKL067W, strain YNK1, stronger effect = lower value",0.708 (active)
same,normalized growth,"S. cerevisiae deletion strains, locus YKL101W, strain HSL1, stronger effect = lower value",0.737 (inactive)
same,normalized growth,"S. cerevisiae deletion strains, locus YKL193C, strain SDS22, stronger effect = lower value",0.899 (inactive)
same,normalized growth,"S. cerevisiae deletion strains, locus YKL203C, strain TOR2, stronger effect = lower value",0.822 (inactive)
same,normalized growth,[13],0.449 (active)
same,normalized growth,[14],0.943 (inactive)
same,normalized growth,[15],0.727 (active)
same,normalized growth,"S. cerevisiae deletion strains, locus YLR113W, strain HOG1, stronger effect = lower value",0.444 (active)
same,normalized growth,"S. cerevisiae deletion strains, locus YLR133W, strain CKI1, stronger effect = lower value",0.813 (inactive)
same,normalized growth,[16],0.703 (active)
same,normalized growth,"S. cerevisiae deletion strains, locus YLR403W, strain SFP1, stronger effect = lower value",0.845 (inactive)
same,normalized growth,"S. cerevisiae deletion strains, locus YML070W, strain DAK1, stronger effect = lower value",0.609 (active)
same,normalized growth,[17],0.896 (inactive)
same,normalized growth,"S. cerevisiae deletion strains, locus YMR001C, strain CDC5, stronger effect = lower value",0.915 (inactive)
same,normalized growth,"S. cerevisiae deletion strains, locus YMR205C, strain PFK2 (second series), stronger effect = lower value",0.884 (inactive)
same,normalized growth,[18],0.809 (active)
same,normalized growth,[19],0.827 (active)
same,normalized growth,"S. cerevisiae deletion strains, locus YMR277W, strain FCP1, stronger effect = lower value",0.904 (inactive)
same,normalized growth,"S. cerevisiae deletion strains, locus YMR307W, strain GAS1, stronger effect = lower value",0.817 (inactive)
same,normalized growth,"S. cerevisiae deletion strains, locus YNL006W, strain LST8, stronger effect = lower value",0.933 (inactive)
same,normalized growth,"S. cerevisiae deletion strains, locus YNL020C, strain ARK1, stronger effect = lower value",0.81 (inactive)
same,normalized growth,[20],0.957 (inactive)
same,normalized growth,"S. cerevisiae deletion strains, locus YNL161W, strain CBK1, stronger effect = lower value",0.902 (inactive)
same,normalized growth,"S. cerevisiae deletion strains, locus YNL183C, strain NPR1, stronger effect = lower value",0.684 (inactive)
same,normalized growth,"S. cerevisiae deletion strains, locus YNL207W, strain RIO2, stronger effect = lower value",0.9 (inactive)
same,normalized growth,"S. cerevisiae deletion strains, locus YNL222W, strain SSU72, stronger effect = lower value",0.915 (inactive)
same,normalized growth,[21],0.956 (inactive)
same,normalized growth,"S. cerevisiae deletion strains, locus YNL307C, strain MCK1 (second series), stronger effect = lower value",0.709 (inactive)
same,normalized growth,[22],0.913 (active)
same,normalized growth,[23],0.776 (active)
same,normalized growth,"S. cerevisiae deletion strains, locus YOL006C, strain TOP1, stronger effect = lower value",0.831 (inactive)
same,normalized growth,"S. cerevisiae deletion strains, locus YOL078W, strain AVO1, stronger effect = lower value",0.902 (inactive)
same,normalized growth,"S. cerevisiae deletion strains, locus YOL136C, strain PFK27, stronger effect = lower value",0.697 (inactive)
same,normalized growth,"S. cerevisiae deletion strains, locus YOR061W, strain CKA2, stronger effect = lower value",0.735 (inactive)
same,normalized growth,"S. cerevisiae deletion strains, locus YOR119C, strain RIO1, stronger effect = lower value",0.838 (inactive)
same,normalized growth,"S. cerevisiae deletion strains, locus YOR231W, strain MKK1, stronger effect = lower value",0.572 (active)
same,normalized growth,"S. cerevisiae deletion strains, locus YOR329C, strain SCD5, stronger effect = lower value",0.921 (inactive)
same,normalized growth,"S. cerevisiae deletion strains, locus YPL031C, strain PHO85, stronger effect = lower value",0.814 (inactive)
same,normalized growth,[24],0.738 (active)
same,normalized growth,"S. cerevisiae deletion strains, locus YPL153C, strain RAD53, stronger effect = lower value",0.351 (active)
same,normalized growth,"S. cerevisiae deletion strains, locus YPL204W, strain HRR25, stronger effect = lower value",0.749 (inactive)
same,normalized growth,"S. cerevisiae deletion strains, locus YPL209C, strain IPL1, stronger effect = lower value",0.921 (inactive)
same,normalized growth,[25],0.931 (inactive)
same,normalized growth,"S. cerevisiae deletion strains, locus YPL256C, strain CLN2, stronger effect = lower value",0.624 (active)
same,normalized growth,"S. cerevisiae deletion strains, locus YPR025C, strain CCL1, stronger effect = lower value",0.929 (inactive)
same,normalized growth,"S. cerevisiae deletion strains, locus YPR106W, strain ISR1, stronger effect = lower value",0.945 (inactive)
same,normalized growth,"S. cerevisiae deletion strains, locus YPR111W, strain DBF20, stronger effect = lower value",0.888 (inactive)
same,normalized growth,[26],0.944 (inactive)
same,normalized growth,"S. cerevisiae deletion strains, strain NNK1, stronger effect = lower value",0.913 (inactive)
same,normalized growth,"S. cerevisiae deletion strains, strain TSCII, stronger effect = lower value",0.894 (inactive)
